For the assay, the target named is PITX2 (Homo sapiens, UniProt Q99697 72-157). In words: PBM; 200 nM protein, PBS. To be noted: dsDNA, one strand shown.
As for TGACGCAA, the binding signal was 8.04 upbm affinity estimate (log intensity, higher = more binding, comparable within an allelic series).
In the case of ACTAAGCC, the binding signal was 12.4 upbm affinity estimate (log intensity, higher = more binding, comparable within an allelic series).
To GCCGGATA belongs 9.58 upbm affinity estimate (log intensity, higher = more binding, comparable within an allelic series).
To GGAGAGAC belongs 8.03 upbm affinity estimate (log intensity, higher = more binding, comparable within an allelic series); to GCCTCACC, 8.04 upbm affinity estimate (log intensity, higher = more binding, comparable within an allelic series).
To CTGAGATA belongs 9.22 upbm affinity estimate (log intensity, higher = more binding, comparable within an allelic series).
For CAGTACTG, the binding signal was 7.98 upbm affinity estimate (log intensity, higher = more binding, comparable within an allelic series).
Consider AGTGCCTC, for which the binding signal was 7.74 upbm affinity estimate (log intensity, higher = more binding, comparable within an allelic series).
To CTAGCGAG belongs 8.11 upbm affinity estimate (log intensity, higher = more binding, comparable within an allelic series); to TAAGCTTA, 12.3 upbm affinity estimate (log intensity, higher = more binding, comparable within an allelic series); to CAAAATAC, 9.13 upbm affinity estimate (log intensity, higher = more binding, comparable within an allelic series).
To CGAGCGTC belongs 7.93 upbm affinity estimate (log intensity, higher = more binding, comparable within an allelic series); to GTCCACTA, 7.94 upbm affinity estimate (log intensity, higher = more binding, comparable within an allelic series); to GAGATCAC, 9.79 upbm affinity estimate (log intensity, higher = more binding, comparable within an allelic series).
With ACTTGATC the figure was 10.2 upbm affinity estimate (log intensity, higher = more binding, comparable within an allelic series); with ATAGGCTC, 9.54 upbm affinity estimate (log intensity, higher = more binding, comparable within an allelic series); with TATGATCA, 9.32 upbm affinity estimate (log intensity, higher = more binding, comparable within an allelic series).
Consider CGCCTGTC, for which the binding signal is 8.14 upbm affinity estimate (log intensity, higher = more binding, comparable within an allelic series).
With AGATCAAC the figure was 10.1 upbm affinity estimate (log intensity, higher = more binding, comparable within an allelic series).
To GACGCGAC belongs 7.93 upbm affinity estimate (log intensity, higher = more binding, comparable within an allelic series); to AAGATAAT, 10.6 upbm affinity estimate (log intensity, higher = more binding, comparable within an allelic series).
To GGTATTAA belongs 12.3 upbm affinity estimate (log intensity, higher = more binding, comparable within an allelic series); to CTCCCCGA, 8.1 upbm affinity estimate (log intensity, higher = more binding, comparable within an allelic series).
Take GAGAGGCC: the binding signal is 7.88 upbm affinity estimate (log intensity, higher = more binding, comparable within an allelic series).
For AGATCCGG, the binding signal is 9.62 upbm affinity estimate (log intensity, higher = more binding, comparable within an allelic series).
Regarding ACTGTCAG, the binding signal is 7.86 upbm affinity estimate (log intensity, higher = more binding, comparable within an allelic series).
To GAACACGA belongs 8.02 upbm affinity estimate (log intensity, higher = more binding, comparable within an allelic series).
With ACCACCGT the figure was 8.12 upbm affinity estimate (log intensity, higher = more binding, comparable within an allelic series).
Turning to TATTAGCA, the binding signal was 10.1 upbm affinity estimate (log intensity, higher = more binding, comparable within an allelic series).
To ACCGTTGC belongs 8.17 upbm affinity estimate (log intensity, higher = more binding, comparable within an allelic series); to CCTTCCAC, 8.11 upbm affinity estimate (log intensity, higher = more binding, comparable within an allelic series); to GCGTACCC, 8.02 upbm affinity estimate (log intensity, higher = more binding, comparable within an allelic series).
Take ACGCCGAG: the binding signal is 8 upbm affinity estimate (log intensity, higher = more binding, comparable within an allelic series).
With CACTAGTG the figure was 8.21 upbm affinity estimate (log intensity, higher = more binding, comparable within an allelic series).
As to CAGACACG, the binding signal was 7.83 upbm affinity estimate (log intensity, higher = more binding, comparable within an allelic series).
To ACTCTCGG belongs 8.08 upbm affinity estimate (log intensity, higher = more binding, comparable within an allelic series).
With AGAGCTCA the figure was 9.42 upbm affinity estimate (log intensity, higher = more binding, comparable within an allelic series); with GGTCTTTA, 9.73 upbm affinity estimate (log intensity, higher = more binding, comparable within an allelic series); with AAGCCCTA, 10.4 upbm affinity estimate (log intensity, higher = more binding, comparable within an allelic series).
With AGGGATAG the figure was 9.94 upbm affinity estimate (log intensity, higher = more binding, comparable within an allelic series).

Values taken from PMC11006913.
